High-throughput results deposited in PubChem BioAssay by several laboratories.
Most compounds without a hit are left out; they make up all but 21% or so of the library.
CYP2C9 inhib: human CYP2C9 inhibition; P11712; CYP2C9 Supersomes, luciferin-H conversion, luminescence; inhibition, % at 5 µM; 96,000 tested, 20% active;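 active = blocking of liver enzyme CYP2C9 beyond about 50% at 5 µM, limit read from the data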
Target sequence (P11712 whole entry, looked up): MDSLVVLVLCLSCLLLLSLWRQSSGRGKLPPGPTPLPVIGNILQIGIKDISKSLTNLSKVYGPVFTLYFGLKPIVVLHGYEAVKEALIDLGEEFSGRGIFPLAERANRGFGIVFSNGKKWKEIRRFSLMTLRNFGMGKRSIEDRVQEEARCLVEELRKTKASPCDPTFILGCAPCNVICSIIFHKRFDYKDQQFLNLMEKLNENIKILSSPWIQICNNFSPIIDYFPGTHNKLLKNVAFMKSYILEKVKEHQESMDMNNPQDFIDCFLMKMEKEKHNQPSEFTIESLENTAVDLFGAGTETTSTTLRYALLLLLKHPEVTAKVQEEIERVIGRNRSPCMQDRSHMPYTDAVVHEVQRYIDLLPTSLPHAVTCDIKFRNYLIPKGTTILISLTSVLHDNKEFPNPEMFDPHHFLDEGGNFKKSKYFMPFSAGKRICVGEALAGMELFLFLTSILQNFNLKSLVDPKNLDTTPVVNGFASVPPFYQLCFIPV
MRP1 act: activators of MRP-1; 140,000 tested, 0.61% active; H69AR cells + doxorubicin, viability rescue, CellTiter-Glo; viability increase, % at 10 µM;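 active = viability gain under doxorubicin at or above a set limit, the compound median plus 3 SD, cut at about 4.7% in these data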;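 also: MRP-1 overexpressing cells given doxorubicin 25 µM after compound pretreatment; 18-22 h compound pretreatment then 72 h with doxorubicin before readout; 0% = doxorubicin-only wells and 100% = vehicle-treated cells without doxorubicin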
CYP2C19 activ: cytochrome P450 2C19 (human) activation | activation factor at 5 µM | P33261 | 96,000 tested, under 10 active | recombinant CYP2C19, luciferin-H EGE luminescence; active compounds read high; 0 = fully inhibited enzyme, 1 = untreated enzyme | AID 1025;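 active = activation factor of at least 2 at 5 µM in the primary screen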;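 also: 0 = wells with 2.5 mM tranylcypromine and 1 = vehicle-only wells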
CYP2C19 inhib: blocks human cytochrome P450 2C19; CYP2C19 Supersomes, luciferin-H EGE luminescence, 30 min; inhibition, % at 5 µM; 96,000 tested, 21% active; AID 778;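 active = CYP2C19 inhibition above a set limit at 5 µM in the primary screen, cut at about 50% in these data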;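 also: plate controls were negative control wells for no effect and 2.5 mM tranylcypromine positive control for full effect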
CYP2C9 activ: activators of human CYP2C9 | AID 1024 | recombinant CYP2C9, luciferin-H conversion, luminescence; active compounds read high; factor 1 = untreated enzyme, 0 = blocked | activation factor at 5 µM | 96,000 tested, 1.4% active | P11712;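 active = activation factor of 2 or more for CYP2C9 at a 5 µM dose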;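 also: 0 = sulfaphenazole-blocked wells and 1 = vehicle-only wells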
MRP reversal: compounds reversing MRP-mediated drug resistance. H69AR cells + 2 uM doxorubicin, CellTiter-Glo, 72 h. 85,000 tested, 0.04% active. differential viability (reversal), % at 10 µM. AID 602;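 active = viability drop by adding the cancer drug above about 55%, with treated viability meeting a 40% cutoff, limit read from the data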;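 also: viability without doxorubicin minus viability with 2 µM doxorubicin for each compound; larger differential means the compound sensitizes cells more to doxorubicin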
Active calls of the source: *; . = no result given.

SMILES	CYP2C9 inhib	MRP1 act	CYP2C19 activ	CYP2C19 inhib	CYP2C9 activ	MRP reversal
CCc1ccc(NC(=O)N(CCCN2CCOCC2)Cc2cccs2)cc1	59*	-2	0.6	36	0.4	7
COc1ccccc1C(OC(=O)c1cccs1)C(=O)NCc1ccco1 (centres undefined)	40	-3	0.4	58*	0.6	-2
COCCCn1c(SCC(=O)Nc2cccc(C)n2)nnc1-c1ccco1	25	-3	0.5	49	0.7	9
Cc1cccc(C(C)Nc2ccc([N+](=O)[O-])cn2)c1 (centres undefined)	75*	-1	0.5	49	0.3	.
COc1ccccc1CNC(=O)CSc1nc(-c2ccccc2)cn1N	87*	-3	0.1	93*	0.1	5
COC(=O)C(O)(CC(=O)c1ccc(OC)cc1)C(F)(F)F (centres undefined)	4	0	0.4	63*	1	-9
O=C(CCNc1ccccc1)c1cccc([N+](=O)[O-])c1	29	-2	0.3	67*	0.7	.
C/C(=N\NC(=O)c1c(-c2ccccc2Cl)noc1C)c1cccc(NC(=O)C(C)C)c1	.	0	.	.	.	.
CC(C)(C)c1ccc(S(=O)(=O)N(CCCN2CCOCC2)Cc2cccs2)cc1	.	-4	.	.	.	.
CN(C)[C@H]1N(C(=O)c2ccc(Br)cc2)N=C2c3ccccc3S(=O)(=O)N21	57*	-1	0.6	45	0.4	2
O=C(CN(Cc1ccccc1)S(=O)(=O)c1ccc(F)cc1)NCCC1=CCCCC1	46	-3	0.8	19	0.5	.
CCOC(=O)C1CCN(C(=S)Nc2cccc(C)c2)CC1	24	0	0	96*	0.8	.
Cc1nnc(-c2cnn(-c3ccccc3)c2N)n1Cc1ccccc1	-10	-1	1	-1	1.1	.
Cc1ccc(C(c2nnnn2C(C)(C)C)N(Cc2ccco2)Cc2cccs2)cc1 (centres undefined)	76*	-3	0.8	24	0.2	0
COC(=O)c1c(C)[nH]c(C(=O)CN2CCOCC2)c1C	33	-1	0.4	62*	0.7	-9
Cn1cc(C=O)c2cc(S(=O)(=O)N3CCOCC3)ccc21	.	-1	.	.	.	.
O=C(c1ccccc1F)N(NC(=O)C(O)(c1ccccc1)c1ccccc1)c1ccccc1	.	0	.	.	.	.
COc1ccc(-c2noc(C3CCCN(S(=O)(=O)c4cccc(Cl)c4)C3)n2)cc1OC (centres undefined)	87*	-1	0.1	94*	0.1	-8
CCCN1C(=O)C(Cc2nc3ccccc3c(=O)n2C)c2ccccc21 (centres undefined)	28	-4	0.5	48	0.7	-15
CCCc1nc2c(nnn2Cc2ccccc2F)c(=O)[nH]1	-52	-1	0.1	89*	1.5	9
COc1ccc(S(=O)(=O)N2CCC(C(=O)Nc3cccc(Cl)c3)CC2)cc1OC	-9	-2	0.5	53*	1.1	.
CC(C)CN(CC(C)C)C(=S)NC1CCCCC1	.	-1	.	.	.	.
O=C1Nc2ccccc2N(O)N1c1ccc(S(=O)(=O)N2CCOCC2)cc1	.	-1	.	.	.	.
O=C(c1ccc(F)cc1)C(CN1CCOCC1)c1ccccc1 (centres undefined)	12	-3	0.4	59*	0.9	-8
Cc1ccc(-n2ncc3c(NCCCn4ccnc4)ncnc32)c(C)c1	80*	.	0.3	73*	0.2	12
SMILES	CYP2C9 inhib	MRP1 act	CYP2C19 activ	CYP2C19 inhib	CYP2C9 activ	MRP reversal
CCn1c(SCc2nc3ccccc3[nH]2)nnc1-c1ccncc1	20	0	0.1	93*	0.8	-9
COc1cccc(NC(=O)CSC(N)=O)c1	.	-2	.	.	.	.
COc1ccc(C=O)cc1COc1c(F)c(F)cc(F)c1F	44	-4	0.4	60*	0.6	.
Cc1cc(C)cc(NC(=S)N2CCN(c3ncccn3)CC2)c1	.	2	.	.	.	.
COc1ccccc1NC(=O)Cc1c(F)cccc1Cl	.	0	.	.	.	.
O=C(OCc1ccc(Cl)cc1)c1ccccc1C(=O)c1ccccc1	29	3	0.3	72*	0.7	.
Cc1ccc(-n2sc3ccccc3c2=O)cc1S(=O)(=O)N1CCCCC1	89*	-6	0.7	30	0.1	-1
CCOC(=O)c1sc(N)c(C#N)c1COC(=O)CNC(=O)c1cc(OC)c(OC)c(OC)c1	64*	-1	0.5	53*	0.4	.
CCOc1ccccc1C(=O)OCC(=O)Nc1ccc(OC(F)F)cc1	-1	14*	0.4	55*	1	.
COc1ccccc1NC(=O)CN1C(=O)NC(C)(C)C1=O	-7	0	0.9	13	1.1	5
Cn1cnnc1SCc1ccccc1	-22	0	1.1	-13	1.2	-6
Cc1cc(NC(=O)C2C3C(=O)N(CCC(C)C)C(C(=O)NCc4ccccc4)C34C=CC2(C)O4)no1 (centres undefined)	9	-2	1.1	-13	0.9	9
Cc1ccc2c(CN3C(=O)NC(C)(c4ccc5c(c4)OCO5)C3=O)cc(=O)oc2c1 (centres undefined)	98*	-2	0.1	92*	0	17
COc1cc(S(=O)(=O)N2CCCCCC2)ccc1Cl	-139	-1	0	98*	2.4*	.
CCCCCCCC(O)CC(CC1CCCCC1)C(=O)NN (centres undefined)	.	-2	.	.	.	.
O=C(CSc1nc2ccccc2[nH]1)Nc1ccc2c(c1)CCC2	.	0	.	.	.	.
Cc1nn(C)c(Cl)c1NC(=O)OCc1ccc(Cl)cc1Cl	-14	-2	0.3	68*	1.1	.
O=C(O)c1ccccc1NS(=O)(=O)c1cccc2cccnc12	-5	0	1	-3	1	-1
Cc1ccc(S(=O)(=O)N2CCN(C3CCN(Cc4ccccc4)CC3)CC2)cc1	11	0	1	3	0.9	0
O=[N+]([O-])c1ccc(/C=C2\CCC(C3=CCCC3)=C2N2CCOCC2)cc1	.	-4	.	.	.	.
COc1ccccc1NC(=O)N1CCN(c2cccc(C(F)(F)F)c2)CC1	-113	1	0.2	85*	2.1*	27
Cn1c(SCC(=O)N2c3ccccc3Sc3ccccc32)nnc1-c1ccco1	70*	-1	0.3	68*	0.3	6
CCn1cc(C2C(C(=O)Nc3cc(C)ccn3)=C(C)NC3=C2C(=O)CC(C)(C)C3)c(C)n1 (centres undefined)	.	-1	.	.	.	.
CN=CC1=C(O)CC(C)(C)CC1=O	19	-1	1	2	0.8	3
O=C(Nc1ccccc1C(F)(F)F)c1cc(S(=O)(=O)N2CCOCC2)ccc1F	.	0	.	.	.	8
Cc1ccc(NC(=O)CSc2n[nH]c(=O)n2C2CC2)cc1S(=O)(=O)N1CCOCC1	.	-2	.	.	.	.
O=C(Nc1ccc(Cc2ccncc2)cc1)c1cccc([N+](=O)[O-])c1	.	2	.	.	.	.
